Screening results from PubChem BioAssay.
KB-V1 MDR tox: KB-V1 MDR subline cytotoxicity | KB-V1 MDR cells viability, CellTiter-Glo, 72 h | Potency, µM (top dose mostly 46.1 µM), actives largely listed as cytotoxic | hit rate 3.4% among 400,000; also: potency is read from the fitted curve at half-maximal effect; % is scaled to controls: 0 for no effect and ±100 for the full control effect; nearly all actives have a fitted effect of over 60% in size
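Drug-selected KB-V1 cells, grown in DMEM lacking phenol red with 10% FBS, receive compound titrations; after three days at 37 degrees C, surviving cell ATP is quantified by CellTiter-Glo luminescence and responses normalized and curve-fitted.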
KB-3-1 tox: KB-3-1 parental cell cytotoxicity; hit rate 1.4% among 400,000; KB-3-1 viability, CellTiter-Glo ATP luminescence, 72 h; Potency, µM (top dose mostly 46.1 µM), actives largely listed as cytotoxic; also: potency is read from the fitted curve at half-maximal effect; % is scaled to controls: 0 for no effect and ±100 for the full control effect; nearly all actives have a fitted effect of over 60% in size
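KB-3-1 parental drug-naive adenocarcinoma cells in DMEM/10% FBS, incubated 72 h at 37 C with pin-transferred compounds across a concentration series. Viability by CellTiter-Glo luminescence; concentration-response curves fitted after normalization.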
MCF10A rereplic: inducers of DNA re-replication in MCF 10A breast cells | MCF 10A DNA re-replication, Hoechst nuclear intensity, 48 h | Potency, µM (doses to about 46.1 µM), for inactives: top-dose activity, positive = re-replication, most hits filed as activators | hit rate 2.9% among 350,000 | AID 624296; also: potency is read from the fitted curve at half-maximal effect; % of control where 0% means no effect; nearly all actives have a fitted effect of over 50% in size
IL1B secr inh: inhibitors of inflammasome signaling (IL-1 beta secretion). hit rate 4.7% among 360,000. activity change, % at 57.5 µM. THP-1 LPS/ATP IL-1B secretion, AlphaLISA, 16 h; stronger effect = lower value; in the data active = activity change below about -50%; inconclusive = mostly about -30% to -49%; also: % is scaled to controls: 0 for no effect and ±100 for the full control effect
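Secreted IL-1B measured by AlphaLISA bead assay after 16 h compound exposure of THP-1 cells; compounds (final up to 57.5 uM) added 1 h before LPS (250 ng/mL) and ATP (1.25 mM) stimulation; lower signal means less secretion.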
SW480 rerep: inducers of DNA re-replication in SW480 colon cancer cells. SW480 DNA re-replication, Hoechst DNA content imaging, 48 h. Potency, µM (series often up to 46.1 µM), for inactives: at the top dose re-replication activation, actives largely listed as activators. hit rate 1.8% among 340,000. AID 624297; also: potency is read from the fitted curve at half-maximal effect; % of control where 0% means no effect; nearly all actives have a fitted effect of over 55% in size
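250 cells/well; 23 nL cpd via pin tool; 48 hr, 37 C, 5% CO2; Hoechst 40 min; imager read of total nuclear intensity, ex 405/em 500-530 nm.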
* = called active by the depositor; [ ] = another dose, or the depositor's remark. Rows were chosen to be rich in hits. Some 9.9% of all compounds tested hit in one or more screens of this group. Unless noted, calls follow the shape of the dose curve; as a rule, active = well fitted curve in the direction sought with a large enough effect; inconclusive = small, poorly fitted or top-dose-only effect, or another doubt; inactive = no such curve, though single readings can be large; an effect the other way counts as inactive or inconclusive.

Results for O=C(CSc1nccn(-c2ccc(Br)cc2)c1=O)NCc1ccccc1 ?
KB-V1 MDR tox: 13µM*; KB-3-1 tox: inactive; MCF10A rereplic: 19.3%; IL1B secr inh: -3.8; SW480 rerep: -2.7%

Results for Cc1nc(N2CCN(Cc3ccc(Cl)cc3)CC2)c2oc3ccccc3c2n1 ?
KB-V1 MDR tox: inconclusive; KB-3-1 tox: inactive; MCF10A rereplic: inconclusive; IL1B secr inh: -63.4*; SW480 rerep: 6.1%

Results for COc1ccc(Br)cc1C(=O)Nc1ccccc1N1CCN(C(=O)c2ccccc2)CC1 ?
KB-V1 MDR tox: inconclusive; KB-3-1 tox: inactive; MCF10A rereplic: 20.6%; IL1B secr inh: -63.0*; SW480 rerep: 9.1%

How did CCOC(=O)C1CCCN(C(=O)c2ccccc2SCCOC)C1 (stereo not given) do in these assays?
KB-V1 MDR tox: inactive; KB-3-1 tox: inactive; MCF10A rereplic: 20.6µM*; IL1B secr inh: 4.7; SW480 rerep: inconclusive

What do the screens show for `COc1cc(CNCc2ccncc2)cc(Br)c1OCc1ccccc1F`?
KB-V1 MDR tox: 3.66µM*; KB-3-1 tox: 4.11µM*; MCF10A rereplic: 1.6%; IL1B secr inh: inconclusive; SW480 rerep: -1.6%

What do the screens show for `Cc1c2cnn(CC(=O)N3CCOCC3)c(=O)c2c(C)n1Cc1ccccc1F`?
KB-V1 MDR tox: inactive; KB-3-1 tox: inactive; MCF10A rereplic: -0.8%; IL1B secr inh: 2.4; SW480 rerep: -28.5%

What do the screens show for `COc1ccccc1-c1nnc(NC(=O)C2CCCN2S(=O)(=O)c2cccs2)o1` (stereo not given)?
KB-V1 MDR tox: inactive; KB-3-1 tox: inactive; IL1B secr inh: 14.2

Results for COCc1cc(C)nc2c1C(=O)NC(c1ccc(F)cc1)N2Cc1ccccc1 (stereo not given) ?
KB-V1 MDR tox: inactive; KB-3-1 tox: inactive

What do the screens show for `CCN(CCc1ccccc1)c1ccc2c(c1)C1CC2CCN1Cc1ccccc1` (stereo not given)?
KB-V1 MDR tox: inactive; KB-3-1 tox: inconclusive; IL1B secr inh: 34.7

How did C#CCSc1n[nH]c(-c2ccco2)n1 do in these assays?
KB-V1 MDR tox: inactive; KB-3-1 tox: inactive; MCF10A rereplic: 2.1%; IL1B secr inh: 31.2; SW480 rerep: -0.8%

How did CCc1cc2c(-c3ccccc3)cc(=O)oc2c2c1OCN(Cc1ccc(F)cc1)C2 do in these assays?
KB-V1 MDR tox: inactive; KB-3-1 tox: inactive

What do the screens show for `Nc1nc(Cl)cc(N2CCC(c3cc(-c4ccc(Cl)cc4Cl)n[nH]3)CC2)n1`?
KB-V1 MDR tox: 23.1µM*; KB-3-1 tox: inconclusive; MCF10A rereplic: inconclusive; IL1B secr inh: -11.5; SW480 rerep: inconclusive

How did O=C(COc1ccc(Br)cc1)N1CCN(S(=O)(=O)/C=C/c2ccccc2)CC1 do in these assays?
KB-V1 MDR tox: inconclusive; KB-3-1 tox: inactive; MCF10A rereplic: 6.4%; IL1B secr inh: inconclusive; SW480 rerep: inconclusive

How did COc1ccc2c(c1)[C@H]1[C@H](CO2)[C@H](c2ccccc2)[C@]2(C)C(=O)Nc3cc(OC)c(OC)cc3C(=O)N12 do in these assays?
KB-V1 MDR tox: inconclusive; KB-3-1 tox: inconclusive; MCF10A rereplic: inconclusive; IL1B secr inh: -5.2; SW480 rerep: inconclusive

What do the screens show for `COc1cccc(N2CCN(C(=S)Nc3ccc(F)cc3)CC2)c1`?
KB-V1 MDR tox: inactive; KB-3-1 tox: inactive; MCF10A rereplic: -0.6%; IL1B secr inh: -0.1; SW480 rerep: -0.7%

What do the screens show for `CC(NC(=O)COc1ccccc1)C(=O)N1CCN(c2ccc(F)cc2)CC1` (stereo not given)?
KB-V1 MDR tox: 18.4µM*; KB-3-1 tox: inactive; MCF10A rereplic: 10.8%; IL1B secr inh: 7.3; SW480 rerep: -3.7%

How did Cc1ccc(C(=O)Nc2c(-c3ccc(Cl)cc3)[nH][nH]c2=O)cc1 do in these assays?
KB-V1 MDR tox: inactive; KB-3-1 tox: inactive; IL1B secr inh: -14.0

Results for Cc1cc(O)ccc1Nc1nc2ccccc2nc1Nc1ccc(O)cc1C ?
KB-V1 MDR tox: inactive; KB-3-1 tox: inactive; MCF10A rereplic: 18.4µM*; IL1B secr inh: -7.3; SW480 rerep: inconclusive

How did Cc1cc(=O)oc2cc(NC(=O)C(C)N3C(=O)C4CCCCC4C3=O)ccc12 (stereo not given) do in these assays?
KB-V1 MDR tox: inactive; KB-3-1 tox: inactive; MCF10A rereplic: 0.9%; IL1B secr inh: 2.3; SW480 rerep: -1.5%

How did COc1ccc(S(=O)(=O)Nc2cccc3c2O[C@H](CN(C)C(=O)Nc2ccc(C(F)(F)F)cc2)[C@@H](C)CN([C@H](C)CO)C3=O)cc1 do in these assays?
KB-V1 MDR tox: inactive; KB-3-1 tox: inactive; MCF10A rereplic: -37.3%; IL1B secr inh: -18.9; SW480 rerep: 1.0%

What do the screens show for `CC(=O)Nc1ccc2c3c(cccc13)CC2`?
KB-V1 MDR tox: inactive; KB-3-1 tox: inactive; MCF10A rereplic: 2.9%; IL1B secr inh: -0.3; SW480 rerep: -5.1%

How did Cc1ccc2c(CC(=O)Nc3cccc(S(=O)(=O)N4CCOCC4)c3)coc2c1 do in these assays?
KB-V1 MDR tox: inactive; KB-3-1 tox: inactive; MCF10A rereplic: 1.1%; IL1B secr inh: -7.2; SW480 rerep: -1.4%

How did O=C(NC1CCC(O)CC1)c1cc(-c2ccc(Cl)cc2)nc2ccccc12 (stereo not given) do in these assays?
KB-V1 MDR tox: inactive; KB-3-1 tox: inactive; MCF10A rereplic: -3.7%; IL1B secr inh: -55.1*; SW480 rerep: 0.1%

How did CC(=O)n1cc(CO)c2ccccc21 do in these assays?
KB-V1 MDR tox: inactive; KB-3-1 tox: inactive; MCF10A rereplic: -6.8%; IL1B secr inh: 30.2; SW480 rerep: 25.1%

What do the screens show for `CCc1ccc(C2c3c(oc4ccc(F)cc4c3=O)C(=O)N2CCc2ccc(OC)cc2)cc1` (stereo not given)?
KB-V1 MDR tox: inactive; KB-3-1 tox: inactive

How did CCC(=O)c1ccc2c(c1)OCCO2 do in these assays?
KB-V1 MDR tox: inactive; KB-3-1 tox: inactive; MCF10A rereplic: -4.2%; IL1B secr inh: -6.4; SW480 rerep: 3.9%

What do the screens show for `CC(C)[C@H](NC(=O)c1ccccc1)C(=O)OCC(=O)N1CCc2ccccc2C1`?
KB-V1 MDR tox: 9.2µM*; KB-3-1 tox: inactive; MCF10A rereplic: 3.4%; IL1B secr inh: 20.3; SW480 rerep: -11.4%

How did CC1NC(=O)NC1CCCCCC(=O)Nc1ccc(F)c(Cl)c1 (stereo not given) do in these assays?
KB-V1 MDR tox: inactive; KB-3-1 tox: inactive; MCF10A rereplic: -1.9%; IL1B secr inh: -115.7*; SW480 rerep: -5.5%

What do the screens show for `COc1ccc(C2=CC(=O)C[C@H](COCc3ccccc3)N(C(=O)OC(C)(C)C)O2)cc1`?
KB-V1 MDR tox: inactive; KB-3-1 tox: inactive; MCF10A rereplic: 23.1µM*; IL1B secr inh: inconclusive; SW480 rerep: -5.9%

What do the screens show for `CN(Cc1cccs1)C(=O)Cn1cnc2cc([N+](=O)[O-])ccc2c1=O`?
KB-V1 MDR tox: inactive; KB-3-1 tox: inactive; MCF10A rereplic: 0.82µM*; IL1B secr inh: 0.2; SW480 rerep: -13.3%

Results for COc1ccc(-c2nc(CS(=O)(=O)CC(=O)NCCc3cc(OC)ccc3OC)c(C)o2)cc1 ?
KB-V1 MDR tox: 8.2µM*; KB-3-1 tox: inactive; MCF10A rereplic: 7.7%; IL1B secr inh: 6.6; SW480 rerep: 2.2%
